Molecules are shown by their SMILES. Results filed as inconclusive are left out. Active and inactive are the calls of the source. Calls follow the shape of the dose curve; as a rule, active = well fitted inhibition curve with a large enough effect; inconclusive = small, poorly fitted or top-dose-only effect; inactive = flat fitted curve, though single readings scatter.
Potency is read from the fitted curve at half-maximal effect.

The test system of this test is MCC-13. Description: qHTS assay to identify novel small-molecules to repurpose for Merkel cell carcinoma treatment (AID 1296009). Also: nearly all actives have a fitted effect of over 60% in size. The note with it: MCC and control cell lines, CellTiter-Glo viability, 72 h; series mostly up to 46 µM. In short, it runs like this:
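Cell viability measured by CellTiter-Glo following 72 hr compound treatment at 37 degree celsius, with NPC and MIPE libraries tested in 8- and 11-point concentration series.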
For orientation: In qHTS, concentration-response curves come from the screen itself.
For the compound `CN(C)c1ccc(C(=O)NCCCCCCC(=O)NO)cc1`, the Potency was 4.18 µM (active).
As to `Cc1cnc(Nc2ccc(CN3CCOCC3)cc2)nc1Nc1cccc(S(=O)(=O)NC(C)(C)C)c1`, the Potency was 13.2 µM (active).
Consider `O=C(CN1C(=O)C2(CCCC2)NC[C@H]1c1cc(F)cc(F)c1)Nc1ccc2c(c1)C[C@@]1(C2)C(=O)Nc2ncccc21`, for which the Potency entry is “inactive”.
As to `CC(C=CC1=C(C)CCCC1(C)C)=CC=CC(C)=CC(=O)Nc1ccc(O)cc1`, the Potency entry is “inactive”.
For the compound `CCc1c(O)cc(O)c(C(=O)c2ccc(OCCN3CCOCC3)c(OC)c2)c1CC(=O)N(CCOC)CCOC`, the Potency result is “inactive”.
As to `O=C1NC(=O)[C@@H](c2cn3c4c(cccc24)CCC3)[C@H]1c1c[nH]c2ccccc12`, the Potency is 3.32 µM (active).
The value for `COC[C@H](NC(=O)c1cnc(C)s1)C(=O)N[C@@H](COC)C(=O)N[C@@H](Cc1ccccc1)C(=O)[C@@]1(C)CO1` was 0.526 µM (active).
Take `CCOC(=O)N1CCN([N+]([O-])=NOc2ccc([N+](=O)[O-])cc2C#N)CC1`: the Potency was 2.64 µM (active).
For `c1cc(N[C@@H]2CCNC2)nc(-c2cnc3ccc(-c4cn[nH]c4)cn23)c1` the value was “inactive”.
Regarding `NS(=O)(=O)OC[C@@H]1C[C@@H](n2ccc3c(N[C@H]4CCc5ccccc54)ncnc32)C[C@H]1O`, the Potency was 5.9 µM (active).
As for `O=c1ccn([C@@H]2O[C@H](CO)[C@H](O)[C@@H]2F)c(=O)[nH]1`, the Potency entry is “inactive”.
For `COc1cc(CCc2cc(NC(=O)c3ccc(N4C[C@@H](C)N[C@@H](C)C4)cc3)n[nH]2)cc(OC)c1` the value was “inactive”; for `C=CCNC1=C2C[C@@H](C)C[C@H](OC)[C@@H](O)[C@@H](C)C=C(C)[C@H](OC(N)=O)[C@@H](OC)C=CC=C(C)C(=O)NC(=CC1=O)C2=O`, 3.72 µM (active).
